The values below come from the supplement of paper PMC4840960.

Where a name gives a salt, the structure may show the parent alone.

In this experiment the test system is E18 rat cortical neuron-glia co-culture. Put plainly: myelination (MBP fiber length per Olig2+ nucleus), % of 1 µM DAPT response (DMSO = 0) (% of DAPT); higher = more myelination, active = 50 or more. The conditions noted are these: 5 µM; treatment time: 8 days (DIV5-DIV13). In outline:
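Rat cortical co-cultures from E18 tissue were dissociated with papain and plated at 20,000 cells/well on 96-well plates coated with poly-d-lysine/laminin. From DIV5 to DIV13, library compounds were added at 1 or 5 µM in myelination medium. After fixation in 4 % paraformaldehyde, cultures were immunostained for MBP and Olig2 and counterstained with DAPI, and four 10X fields were analysed in each of duplicate wells. The myelination value is the length of continuous straight MBP fibers per Olig2+ nucleus, normalised so that 0.1 % DMSO is 0 and a 1 µM positive control is 100.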
As to `CCC(=O)NS(=O)(=O)c1ccc(-c2c(-c3ccccc3)noc2C)cc1` [Parecoxib], the myelination was 1.22 (inactive).

As to `CC(=O)S[C@@H]1CC2=CC(=O)CC[C@]2(C)[C@H]2CC[C@@]3(C)[C@@H](CC[C@@]34CCC(=O)O4)[C@H]12` [Spironolactone], the myelination is 6.33 (inactive).

`O=C1[C@H](CC[C@H](O)c2ccc(F)cc2)[C@@H](c2ccc(O)cc2)N1c1ccc(F)cc1` [Ezetimibe]: the myelination is -37.1 (inactive).

In the case of `C[C@]12CC[C@@H]3c4ccc(OS(=O)(=O)O)cc4CC[C@H]3[C@@H]1CCC2=O` [Estrone sulfate], the myelination is 5.79 (inactive).

In the case of `Oc1ncnc2[nH]ncc12` [Allopurinol], the myelination was -0.27 (inactive).

`CC(C)(C)NC(=O)[C@H]1CC[C@H]2[C@@H]3CC[C@H]4NC(=O)C=C[C@]4(C)[C@H]3CC[C@]12C` [Finasteride]: the myelination was -10.7 (inactive).

For the compound `CO[C@H]1/C=C/O[C@@]2(C)Oc3c(C)c(O)c4c(c3C2=O)C2=NC3(CCN(CC(C)C)CC3)NC2=C(NC(=O)/C(C)=C\C=C\[C@H](C)[C@H](O)[C@@H](C)[C@@H](O)[C@@H](C)[C@H](OC(C)=O)[C@@H]1C)C4=O` [Rifabutin], the myelination was -11.2 (inactive).

As for `CCCc1cc(=O)[nH]c(=S)[nH]1` [Propylthiouracil], the myelination is -11.9 (inactive).

Turning to `N[C@@H](Cc1cc(I)c(Oc2ccc(O)c(I)c2)c(I)c1)C(=O)O` [Triiodothyronine], the myelination was 24.8 (inactive).

On to `CCOc1ccc2ccccc2c1C(=O)N[C@@H]1C(=O)N2[C@@H]1SC(C)(C)[C@@H]2C(=O)O` [Nafcillin], for which the myelination was -9.33 (inactive).

As to `CC[N+](C)(C)c1cccc(O)c1` [Edrophonium], the myelination is 0.577 (inactive).

Regarding `CN(C)[C@@H]1C(O)=C(C(=O)NCN2CCCC2)C(=O)[C@@]2(O)C(O)=C3C(=O)c4c(O)cccc4[C@@](C)(O)[C@H]3C[C@@H]12` [Rolitetracycline], the myelination was -5.55 (inactive).

`C[C@H]1O[C@@H](O[C@H]2[C@@H](O)C[C@H](O[C@H]3[C@@H](O)C[C@H](O[C@H]4CC[C@@]5(C)[C@H](CC[C@@H]6[C@@H]5C[C@@H](O)[C@]5(C)[C@@H](C7=CC(=O)OC7)CC[C@]65O)C4)O[C@@H]3C)O[C@@H]2C)C[C@H](O)[C@@H]1O` [Digoxin] gave a myelination of 68.2.

Regarding `N[C@@H](C(=O)N[C@@H]1C(=O)N2C(C(=O)O)=C(CSc3c[nH]nn3)CS[C@H]12)c1ccc(O)cc1` [Cefatrizine], the myelination was -4.37 (inactive).

Turning to `CCN(CC)CC#CCOC(=O)C(O)(c1ccccc1)C1CCCCC1` (stereo not drawn) [Oxybutynin], the myelination was -5.69 (inactive).

With `CC(COc1ccccc1)NC(C)C(O)c1ccc(O)cc1` (stereo not drawn) [Isoxsuprine], the myelination is -2.46 (inactive).

Turning to `C=CC1=C(C(=O)O)N2C(=O)[C@@H](NC(=O)/C(=N\OCC(=O)O)c3csc(N)n3)[C@H]2SC1` [Cefixime], the myelination is 28.9 (inactive).

With `CC(=O)Nc1ccc(CC(=O)O)cc1` [Actarit], the myelination was -10.1 (inactive).

For the compound `CC(C(=O)O)c1ccc(CC2CCCC2=O)cc1` (stereo not drawn) [loxoprofen], the myelination was -10.6 (inactive).

On to `CN(C)CCOC(c1ccc(Cl)cc1)c1ccccn1` (stereo not drawn) [Carbinoxamine], for which the myelination was 8.5 (inactive).

As for `CC(C)n1c(/C=C/C(O)CC(O)CC(=O)O)c(-c2ccc(F)cc2)c2ccccc21` (stereo not drawn) [Fluvastatin], the myelination is -13.7 (inactive).

For the compound `CCOC(=O)[C@@]1(CCCCCCOc2ccc(Cl)cc2)CO1` [Etomoxir], the myelination is -26.2 (inactive).

As to `O=C(C1CCCCC1)N1CC(=O)N2CCc3ccccc3C2C1` (stereo not drawn) [Praziquantel], the myelination was -1.87 (inactive).

`CC(C)[C@H](N)C(=O)OCCOCn1cnc2c(=O)nc(N)[nH]c21` [Valaciclovir]: the myelination was -19 (inactive).

`Cc1c(O)c(=O)ccn1C` [Deferiprone]: the myelination is -23.2 (inactive).

Regarding `OCCOCCN1CCN(C2=Nc3ccccc3Sc3ccccc32)CC1` [Quetiapine hemifumarate], the myelination is -19.9 (inactive).

With `CC(C)/N=c1\cc2n(-c3ccc(Cl)cc3)c3ccccc3nc-2cc1Nc1ccc(Cl)cc1` [Clofazimine], the myelination was -8.06 (inactive).

In the case of `CCS(=O)(=O)CCn1c([N+](=O)[O-])cnc1C` [Tinidazole], the myelination was -14.2 (inactive).

`Cc1ncc([N+](=O)[O-])n1CCO` [Metronidazole]: the myelination is -10.1 (inactive).

As to `CCCNC(=O)NS(=O)(=O)c1ccc(Cl)cc1` [Chlorpropamide], the myelination is -5.62 (inactive).

Regarding `COc1ccc2[nH]c([S+]([O-])Cc3ncc(C)c(OC)c3C)nc2c1` (stereo not drawn) [Omeprazole], the myelination is -4.44 (inactive).

As for `NCc1ccc(S(N)(=O)=O)cc1` [Mafenide], the myelination was 3.49 (inactive).

For the compound `CN[C@@H]1[C@H](O)[C@H](NC)[C@H]2O[C@@]3(O)C(=O)C[C@@H](C)O[C@H]3O[C@@H]2[C@H]1O` [Spectinomycin], the myelination is -4.31 (inactive).

Take `CC(=O)N1CCN(c2ccc(OCC3COC(Cn4ccnc4)(c4ccc(Cl)cc4Cl)O3)cc2)CC1` (stereo not drawn) [Ketoconazole]: the myelination was -46.2 (inactive).

Turning to `Nc1nc2c(ncn2COC(CO)CO)c(=O)[nH]1` [Ganciclovir], the myelination was 7.82 (inactive).

As for `CCCCC[C@H](O)/C=C/[C@H]1[C@H](O)CC(=O)[C@@H]1CCCCCCC(=O)O` [Alprostadil], the myelination is -7.47 (inactive).

Turning to `Nc1nc(F)nc2c1ncn2[C@@H]1O[C@H](CO)[C@@H](O)[C@@H]1O` [Fludarabine], the myelination is 34.3 (inactive).

Take `CC(=O)CCCCn1c(=O)c2c(ncn2C)n(C)c1=O` [Pentoxifylline]: the myelination is -23.8 (inactive).
